{
  "source": "the supplement of paper PMC12494721",
  "note": "Where a name gives a salt, the structure may show the parent alone.",
  "data": [
    {"system": "Escherichia coli IAI1", "test": "growth (OD595) fold change vs plate DMSO controls (fold change (ratio)); higher = more growth", "conditions": "incubation time: 27 h, anaerobic, 37 °C", "procedure,_shortened": "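To obtain OD, 595 nm absorbance readings were blank-subtracted, corrected for compound background using 20 µM compound solutions in water, and multiplied by a calibration factor of 5. They came from 96-well mGAM cultures grown anaerobically for 27 h at 37 °C and shaken before reading. Growth is the fold change relative to the median of plate DMSO controls. Two biological replicates were averaged, and fold changes above 1.5 were set to NA.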", "values": [
      {"smiles": "CCOC(=O)[N-]c1c[n+](N2CCOCC2)no1", "note": "[Molsidomine] (20 µM)", "growth": 1.04},
      {"smiles": "CCN(CC)CCOC(=O)C(Cc1cccc2ccccc12)CC1CCCO1", "note": "(stereo unspecified) [Nafronyl oxalate] (20 µM)", "growth": 1.01},
      {"smiles": "CCN(CC)CCOC(=O)C1(C2CCCCC2)CCCCC1", "note": "[Dicyclomine hydrochloride] (20 µM)", "growth": 0.966},
      {"smiles": "CC[C@H]1OC(=O)[C@H](C)[C@@H](O[C@H]2C[C@@](C)(OC)[C@@H](O)[C@H](C)O2)[C@H](C)[C@@H](O[C@@H]2O[C@H](C)C[C@H](N(C)C)[C@H]2O)[C@](C)(O)C[C@@H](C)C(=O)[C@H](C)[C@@H](O)[C@]1(C)O", "note": "[Erythromycin] (20 µM)", "growth": 0.762},
      {"smiles": "NC(=O)NS(=O)(=O)c1ccc(N)cc1", "note": "[Sulfacarbamide] (20 µM)", "growth": 1.02},
      {"smiles": "O=c1[nH]cc(F)c(=O)[nH]1", "note": "[5-fluorouracil] (20 µM)", "growth": 0.87},
      {"smiles": "NC(=O)N/N=C/c1ccc([N+](=O)[O-])o1", "note": "[Nitrofural] (20 µM)", "growth": 1},
      {"smiles": "COC(=O)C1=C(C)NC(C)=C(C(=O)OC2CCCN(Cc3ccccc3)C2)C1c1cccc([N+](=O)[O-])c1", "note": "(stereo unspecified) [Benidipine hydrochloride] (20 µM)", "growth": 1.23},
      {"smiles": "CCNC(=O)CCC/C=C\\C[C@@H]1[C@@H](/C=C/[C@@H](O)CCc2ccccc2)[C@H](O)C[C@@H]1O", "note": "[Bimatoprost] (20 µM)", "growth": 1.06},
      {"smiles": "CN(Cc1ccc(C(C)(C)C)cc1)Cc1cccc2ccccc12", "note": "[Butenafine hydrochloride] (20 µM)", "growth": 1.04},
      {"smiles": "CN1CCC(OC(c2ccccc2)c2ccccc2)CC1", "note": "[Diphenylpyraline hydrochloride] (20 µM)", "growth": 0.955}
    ]}
  ]
}
